# The panel holds about 83,000 compounds, 20% with a hit somewhere; the sample as a whole holds those more often.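 Growth was measured after 48 h exposure to one concentration of compound in 96-well plates. Values under 10 count as active.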 A number with no mark means an inactive call. The source made the active and inactive calls.
# System: HL-60(TB) leukemia
# Experiment: NCI-60 one-dose screen, 48 h (100 = growth as untreated, 0 = no growth, -100 = all killed)
# Conditions: 10 µM unless noted
# Protocol: Growth inhibition of the HL-60(TB) human tumor cell line is measured as a screen for anti-cancer activity. Cells are grown in 96 well plates and exposed to the test compound for 48 hours. Compounds are tested at a single concentration, which is 10^-5 M for most compounds. The reported endpoint is percent growth (GI% or GIPRCNT), where numbers from 0 - 100% represent growth inhibition, and numbers from -100% - 0 represent cell death. For example, a value of 40 represents 60% growth inhibition. A value of 0 means no net growth occurred over the course of the experiment. A value of -40 indicates 40% of cells at the beginning of the experiment died by the end of the experiment. A value of -100 means all cells are dead at the end of the experiment.
# NCI-60 Human Tumor Cell Lines Screen was performed using the standard one-dose NCI protocol, which is described in more detail at https://dtp.cancer.gov/discovery_development/nci-60/default.htm.
# Compounds with GIPRCNT values below 10 were considered active. Activity score was based on GIPRCNT using the following formula: […]
# Score is 0 for GIPRCNT values of 100 or above, 50 for GIPRCNT values of 0, and 100 for GIPRCNT values of -100.
row,SMILES,growth
1,CC1=C(C(=O)OC(C)C)C(c2ccc(O)cc2)NC(=S)N1 (stereo not given),88.1%
2,COc1ccc(CN2[C@H](C(=O)NCCCCCCC(=O)NO)Cc3c([nH]c4ccccc34)[C@H]2C2CC2)cc1,3.44% (active)
3,O=C(/C=C/Nc1ccccc1)c1ccc2c(c1)Nc1ccccc1S2,90.9%
4,CC1(C)CC[C@]2(C(=O)Nc3ccc(Br)cc3)CC[C@]3(C)C(=CCC4[C@@]5(C)C[C@@H](O)[C@H](O)[C@@](C)(CO)C5CC[C@]43C)C2C1 (stereo not given in full),-13.2% (active)
5,CN(C)c1nc(NCCNS(=O)(=O)c2ccc(C(=O)/C=C/c3ccc(Cl)cc3)cc2)nc(N2CCOCC2)n1,16.8%
6,CCC[Se]C(=O)c1ccc(C(=O)[Se]CCC)s1,-26.7% (active)
7,CNC(=O)c1cc(Oc2ccc3nc(NC(=O)Nc4cccc(OC(F)(F)F)c4)sc3c2)ccn1,62.7%
8,OCc1[nH]nc2cc(Nc3ncc4ccc(Br)c(OC5CCC(O)CC5)c4n3)ccc12 (stereo not given),-40.1% (active)
9,Cn1cc(-c2cc(N)n3nc(-c4c[nH]c5ccccc45)cc3n2)c2cccnc21,-70.9% (active)
10,CN1C(=O)N(C)C2SC(N/N=C/C=C/c3ccccc3)=NC21 (stereo not given),30.4%
11,COc1ccc2[nH]c(=O)c(CSc3ccc(Nc4nccc(-c5ccc(Cl)cc5)n4)cc3)cc2c1,86.1%
12,C=C1CC[C@@H]2[C@]3(C)COC(c4cn[nH]c4-c4ccc(F)cc4)O[C@@H]3CC[C@@]2(C)[C@@H]1C/C=C1/C(=O)OCC1O (stereo not given in full),-21.7% (active)
13,COC(=O)c1cccc(Oc2ccc(NC(=O)Nc3cc(C(F)(F)F)ccc3F)cc2)c1,78%
14,Cc1cccc(-c2nc(Nc3cccc(S(N)(=O)=O)c3)c3ccccc3n2)c1,44.9%
15,NC(=S)Nc1cccc(NC(N)=S)c1,99.1%
16,Cc1ccc(S(=O)(=O)Nc2ccc(-c3ccc4c(c3)NC(=O)/C4=C\c3ccc[nH]3)cc2)cc1,39.3%
17,O=C(NNC(=S)NCCc1ccccc1)c1ccc(OCc2nc3ccc(Cl)cc3[nH]2)cc1,88.9%
18,COc1cc(CNC(=O)[C@]23CCC(C)(C)CC2C2=CCC4[C@@]5(C)CCC(OC(C)=O)C(C)(C)C5CC[C@@]4(C)[C@]2(C)CC3)ccc1OCc1cn(-c2ccc(Cl)cc2Cl)nn1 (stereo not given in full),105%
19,COc1ccc(/C=C2\C(=N)N=C(SCc3nc4ccccc4[nH]3)NC2=O)cc1,103%
20,COc1ccc2cc([C@H](C)C(=O)[Se]CCC#N)ccc2c1,-42.5% (active)

row,SMILES,growth
1,COc1ccc(-c2nc3cc(C)ccc3n2CC(=O)N=Nc2c(O)[nH]c3ccc(OC)cc23)cc1,-62.1% (active)
2,N#Cc1c(-c2cccnc2)cc(-c2ccc3ccccc3c2)[nH]c1=O,72.6%
3,CN1C(=O)/C(=C/c2ccco2)S/C1=N/c1nccs1,102%
4,Cn1cc(NC(=O)c2cc(NC(=O)c3ccc(/C=C/c4ccccc4)cc3)cn2C)cc1C(=O)NCCCN1CCOCC1,-37.6% (active)
5,CCOC(=O)c1ccc(NC(=O)CSC(CC(=O)c2sc(Nc3ccccn3)nc2C)c2ccccc2F)cc1 (stereo not given),2.8% (active)
6,O=C(CNc1nc(-c2ccccc2)cs1)Nc1ccc(Cl)cc1,-46.7% (active)
7,COc1ccc(NC(=O)[C@@H](N)Cc2ccccc2)cc1C(=O)Nc1cccc(C2CC(=O)c3c(cc(OC)c(OC)c3OC)O2)c1 (stereo not given in full),1.01% (active)
8,CC(C)Sc1nc(NC2CC2)c(C#N)c(-c2ccccc2)n1,98.1%
9,CCOP(=O)(OCCCl)c1nc(-c2ccc(C)cc2)oc1NCc1ccccc1 (stereo not given),71.9%
10,COC(=O)C(Cc1ccc(O)c(O)c1)NC(=O)C(CSC/C=C(\C)CCCC(C)CCCC(C)CCCC(C)C)NC(C)=O (stereo not given),-22.9% (active)
11,COc1ccc(-c2cc(C(=O)N=Nc3c(O)[nH]c4ccc(Br)cc34)c3ccccc3n2)cc1,21.1%
12,O=C(OCCOCCO)N(c1cccc(Br)c1)c1nc(SCCN2CCOCC2)nc2c1cnn2CC(Cl)c1ccc(Br)cc1 (stereo not given),-46.8% (active)
13,Cc1[nH]nc2ccc3nc(-c4cnn(CCO)c4)c4c(c3c12)CCCC4,36.9%
14,O=C1Nc2cc(-c3ccc(NS(=O)(=O)c4ccc(C(F)(F)F)cc4)cc3)ccc2/C1=C/c1ccc[nH]1,1.77% (active)
15,N/C(=N\c1nc2ccccc2s1)NC(=O)NCCCCCCO,45.8%
16,Cn1cc(-c2cc3nc(-c4cn(C)c5ncccc45)cc(N)n3n2)c2cc(F)ccc21,7.11% (active)
17,Cc1cccc(Nc2nc3ccccc3nc2/C=C/c2ccc(F)cc2)c1,97.3%
18,Cc1ccc2nc(NC(=O)Nc3cccc(Cl)c3)sc2c1,95.7%
19,COc1ccc(N=Nc2c(N)nn3c(N)c(C#N)c(-c4ccc(F)cc4)nc23)cc1,74%
20,COc1cnc2c(c1)C(=O)c1c-2n(CCCNCCO)c(=O)c2cc(OC)c(OC)cc12,61.3%
